This is an account of results in PubChem BioAssay.

The experiment has as its system wheat germ agglutinin (Triticum aestivum), Alexa647-labelled. Description: wheat germ agglutinin binders on compound microarrays, profiling panel, artefact control for SMM control-protein annotation, biochemical, small-molecule microarray, 635/667 nm fluorescence (AID 1140).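 Note: score merges 667 nm feature emission with signal to noise over triplicate slides.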 To be noted: WGA-A647 binding, 635 nm fluorescence, higher = more signal.
`CN(C)CCCC[C@@H]1NC(=O)[C@@H]2C[C@H](C(=O)NCc3ccc(F)cc3)[C@H](c3ccc(O)cc3)N2C1=O` returned a composite z-score of -0.0665.

On to `CC(=O)c1ccc(C(O)C2C=CC3C(=O)N(C)C(=O)C3N2NC(=O)OC(C)(C)C)cc1` (stereo not given), for which the composite z-score came out at 1.34. `CO[C@H]1O[C@H](CO)[C@@H](OC(=O)Nc2ccc3c(c2)OCO3)[C@@H]2OC(=O)[C@@H](Cc3ccccc3)C/C=C/C[C@H](Cc3ccccc3)C(=O)O[C@@H]12` came in with a composite z-score of 0.214. `O=C1NC(=O)C2C1C=CC(C(O)c1cccc(O)c1)N2Nc1ccc(Cl)cc1Cl` (stereo not given) came in with a composite z-score of 0.447. Compound `Cc1ccc(S[C@]2(C(=O)NCCCN(C)C)CC(=O)N(Cc3ccccc3Cl)[C@@H]2c2ccc(CO)cc2I)cc1` showed a composite z-score of 1.17. In turn, `O=c1cccc(-c2ccccc2C(F)(F)F)o1` registered a composite z-score of -0.861. In turn, `COCCOC(=O)N1C(=O)[C@@]2(c3cc(C#CCC(C(=O)OC)C(=O)OC)ccc31)[C@H](c1ccc(OCCO)cc1)N1[C@H](c3ccccc3)[C@H](c3ccccc3)OC(=O)[C@H]1[C@@H]2C(=O)N1CCCCCCC1` gave a composite z-score of 1.37. In turn, `C[C@H]1NC(=O)C([C@@H](C)OCc2ccccc2)NC(=O)[C@@]23C(=O)N[C@@H](Cc4ccccc4)C2[C@H](C)[C@@]2(C)O[C@H]2C3/C=C/C/C=C\CNC1=O` (stereo not given in full) showed a composite z-score of -0.682. Compound `COCC(=C=CC[C@@H](O)c1cccc(OCCO)c1)C[C@@H](O)COCc1ccccc1` returned a composite z-score of 1.34. The compound `C=C(CCCC)C(=O)CC[C@H](OC(C)=O)c1ccccc1OCCO` came in with a composite z-score of 0.737. Next, `CCC[C@@H]1C=C(C(=O)OCC)[C@H](c2ccccc2)N1S(=O)(=O)c1ccc(C)cc1`: 1.2.

`COCCOC(=O)N1C(=O)[C@@]2(c3cc(C#CC4(O)CCCCCC4)ccc31)[C@H](C(=O)N1CCc3cc(OC)c(OC)cc3C1)[C@H]1C(=O)O[C@H](c3ccccc3)[C@H](c3ccccc3)N1[C@@H]2c1ccc(O)cc1` gave a composite z-score of 0.972.

On to `Cc1ccc(F)cc1S(=O)(=O)N[C@@H]1CCN(Cc2ccc3c(c2)OCO3)C1`, for which the composite z-score is -0.0476. The compound `COCCOC(=O)N1C(=O)[C@@]2(c3cc(C#CC4(O)CCCCCC4)ccc31)[C@H](c1ccc(OCCO)cc1)N1[C@H](c3ccccc3)[C@H](c3ccccc3)OC(=O)[C@H]1[C@@H]2C(=O)N1CCCCCCC1` registered a composite z-score of 1.32. Regarding `CC(c1ccccc1)C(O)C1C=CC2C(=O)N(c3ccccc3)C(=O)C2N1Nc1ccc(C#N)cc1` (stereo not given), the composite z-score was 0.772. Regarding `COC(=O)C(CC#Cc1ccc2c(c1)[C@]1(C(=O)N2)[C@H](c2ccc(O)cc2)N2[C@H](c3ccccc3)[C@H](c3ccccc3)OC(=O)[C@H]2[C@@H]1C(=O)N1CCc2cc(OC)c(OC)cc2C1)C(=O)OC`, the composite z-score is 0.384. `C[N+](C)(C)CCCCCCNC(=O)[C@H]1C[C@H]2C(=O)NCC(=O)N2[C@H]1c1cccc(OCCO)c1` came in with a composite z-score of 0.273. With `COC(=O)c1c(CC[C@@H](CO)NC(=O)N[C@@H](Cc2ccccc2)Cn2cc(-c3cncn3C)nn2)oc(C(C)=O)c1C(=O)OC` the figure was 0.391. For the compound `O=C1O[C@@H](c2ccccc2)[C@@H](c2ccccc2)N2[C@@H](c3ccc(O)cc3)[C@]3(C(=O)Nc4ccc(C#CC5=CCCCC5)cc43)[C@@H](C(=O)N3CCCCCCC3)[C@H]12`, the composite z-score stood at 1.32. For `COC(=O)C1=CC(CCCO)=CC(C2CC2)N(Cc2cccc(OC(F)(F)F)c2)C=C1C(=O)OC` (stereo not given), the composite z-score amounted to 0.824.

Compound `COCCOC(=O)N1C(=O)[C@@]2(c3cc(C#CCC(C(=O)OC)C(=O)OC)ccc31)[C@H](C(=O)N1CCCCCCC1)[C@H]1C(=O)O[C@H](c3ccccc3)[C@H](c3ccccc3)N1[C@@H]2c1ccccc1OCCO` yielded a composite z-score of 1.46. `COCCOC(=O)N1C(=O)[C@@]2(c3cc(C#CCCO)ccc31)[C@H](c1ccccc1OCCO)N1[C@H](c3ccccc3)[C@H](c3ccccc3)OC(=O)[C@H]1[C@@H]2C(=O)N1CCc2cc(OC)c(OC)cc2C1` registered a composite z-score of 0.546. The compound `COC(=O)[C@@H]1N=C(c2ccc(OCCCO)cc2)O[C@@H]1c1ccccc1CN=[N+]=[N-]` returned a composite z-score of 0.939. On to `COC(=O)[C@H](Cc1ccc(O)cc1)N1CC2=CCCC=C[C@@H]2[C@H]1[C@H](O)Cc1ccccc1`, for which the composite z-score worked out at 0.216. `C=CC[C@@]1(C(=O)N(C)C)N=C(c2ccc(OCCCO)cc2)O[C@@H]1c1ccccc1` registered a composite z-score of 1.02.
